From ChEMBL document CHEMBL1961873, “Compounds: GSK PKIS; Assays: Nanosyn kinase panel” (2012)
Values joined by “and” are separate entries in the source; they are usually repeats but may differ in a detail not shown here. Identical values can stand only once.

What follows are compounds tested against Mast/stem cell growth factor receptor Kit (Homo sapiens) (UniProt P10721). Details: at 0.1 µM.
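Further: values are mean inhibition of KIT, from the GSK PKIS dataset.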

Chain of Mast/stem cell growth factor receptor Kit (Homo sapiens) (P10721 whole entry): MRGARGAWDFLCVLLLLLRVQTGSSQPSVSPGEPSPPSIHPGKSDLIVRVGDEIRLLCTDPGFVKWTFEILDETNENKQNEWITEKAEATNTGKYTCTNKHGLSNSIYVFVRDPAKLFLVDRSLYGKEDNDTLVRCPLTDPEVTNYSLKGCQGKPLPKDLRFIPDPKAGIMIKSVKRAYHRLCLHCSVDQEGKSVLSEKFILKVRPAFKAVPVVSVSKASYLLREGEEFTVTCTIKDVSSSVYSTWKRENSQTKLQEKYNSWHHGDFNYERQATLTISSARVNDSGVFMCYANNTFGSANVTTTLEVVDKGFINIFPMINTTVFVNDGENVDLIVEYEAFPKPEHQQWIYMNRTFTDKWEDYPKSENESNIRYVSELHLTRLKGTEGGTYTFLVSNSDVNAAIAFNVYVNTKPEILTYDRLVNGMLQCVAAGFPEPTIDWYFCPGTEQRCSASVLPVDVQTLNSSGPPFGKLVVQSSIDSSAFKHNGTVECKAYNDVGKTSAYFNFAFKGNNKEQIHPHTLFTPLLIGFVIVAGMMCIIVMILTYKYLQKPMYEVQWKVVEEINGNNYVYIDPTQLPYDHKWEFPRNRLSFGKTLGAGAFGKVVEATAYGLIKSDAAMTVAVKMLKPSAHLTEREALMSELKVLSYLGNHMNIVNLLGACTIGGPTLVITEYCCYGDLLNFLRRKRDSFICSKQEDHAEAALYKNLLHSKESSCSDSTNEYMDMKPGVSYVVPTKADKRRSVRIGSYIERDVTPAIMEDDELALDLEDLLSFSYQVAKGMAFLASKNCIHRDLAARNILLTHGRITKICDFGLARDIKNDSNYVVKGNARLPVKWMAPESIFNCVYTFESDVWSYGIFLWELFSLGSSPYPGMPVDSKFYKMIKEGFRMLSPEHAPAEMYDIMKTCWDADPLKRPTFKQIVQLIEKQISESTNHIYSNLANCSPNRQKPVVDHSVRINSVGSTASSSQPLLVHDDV

Row | SMILES | inhibition
1 | CCCNc1cccc(-n2ncc3c(N/N=C/c4ccncc4)ncnc32)c1 | 2.4%
2 | COc1cccc(Nc2nccc(-c3cnn4ncccc34)n2)c1 | 89.5%
3 | Cc1cc(O)cc(C)c1/C=C/c1cncc(C(=O)OC(C)(C)C)c1 | 38.3%
4 | CS(=O)(=O)Nc1ccc(-c2ccc3c(NC(=O)C4CC4)n[nH]c3c2)cc1 | 1.72%
5 | COC(=O)Nc1nc2cc(Oc3ccc(NC(=O)Nc4ccccc4)cc3)ccc2[nH]1 | 29.2%
6 | CN1CCC(n2cnc(-c3ccc(F)cc3)c2-c2ccnc(NCCO)n2)CC1 | 4.45%
7 | CC1=C(C(=O)Nc2ccc3[nH]ncc3c2)C(c2ccc(F)cc2)N=C(c2ccc(C(F)(F)F)nc2)N1 (stereo not drawn) | 4.11%
8 | NS(=O)(=O)c1cccc(N/C=C2\C(=O)Nc3ccccc32)c1 | 16.4%
9 | O=C(O[C@H]1CN[C@H](C#Cc2cc3ncnc(Nc4ccc5c(ccn5Cc5cc(F)ccc5F)c4)c3s2)C1)N1CCOCC1 | 2.29%
10 | CC1(C)CC(n2cnc(-c3ccc(F)cc3)c2-c2ccnc(N)n2)CC(C)(C)N1 | -0.71%
11 | c1ccc(-c2n[nH]cc2-c2ccnc(-c3ccc(OCCn4ccnc4)cc3)c2)nc1 | 1.62%
12 | CCN1CCC(C(=O)Nc2n[nH]c3nnc(-c4cccc(F)c4F)cc23)CC1 | 1.8%
13 | CS(=O)(=O)CCNCc1ccoc1-c1ccc2ncnc(Nc3ccc(OCc4ccccc4)cc3)c2c1 | 1.94%
14 | COc1cc2c(cc1Nc1nc(Nc3cccc(F)c3C(N)=O)c3cc[nH]c3n1)N(C(=O)CN1CCN(C(C)C)CC1)CC2 | -1.31%
15 | O=C(Nc1n[nH]c2nnc(-c3cccnc3)cc12)C1CC1 | 1.26%
16 | COc1cccc(-n2ncc3c(N/N=C/c4ccc(C(=O)NCCN(C)C)cc4)ncnc32)c1 | 15.5%
17 | CN1CCC(C(=O)Nc2n[nH]c3nc(-c4ccc(O)cc4)c(Br)cc23)CC1 | 3.81% and 2.92%
18 | O=C(O[C@H]1CN[C@H](C#Cc2cc3ncnc(Nc4ccc5c(cnn5Cc5ccccc5)c4)c3s2)C1)N1CCOCC1 | -3.59%
